This is a sample that favours compounds with a hit; in the whole collection about 0.54% have one here.
uPA surface inh: inhibitors of cell surface uPA generation. cell surface uPA generation assay, qHTS. Potency, µM (titrated, usually from 38.3 µM), most hits filed as inhibitors. hit rate 0.31% among 330,000. AID 540303; active means well fitted inhibition curve with a large enough effect; inconclusive means small, poorly fitted or top-dose-only effect; inactive means no such curve, though single readings can be large or run the other way; tested in mouse RAW 264.7 cells; further: nearly all actives have a fitted effect of over 55% in size
Chronic BCR inh: blocks chronic active B-cell receptor signaling; AID 493014; ABC-DLBCL IkBa-CBG/CBR reporter, luminescence ratio, 4 h; Potency, µM (titrated, usually from 46.1 µM), hits mostly inhibitors; hit rate 0.05% among 340,000; active means well fitted inhibition curve with a large enough effect in the signal ratio, with a control signal flat, not every such curve was filed as active; inconclusive means small, poorly fitted or top-dose-only effect, or effect the other way, or a change in a side signal; the % refers to the signal ratio
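Concentration-response series (up to 46 uM) were applied to TMD8 dual-reporter cells for 4 h at 37C with doxycycline. Green/red ratio, after filter-overlap correction, defined %Activity; red signal alone was normalised to basal cells and zero luminescence.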
MBNL1-CUG inh: blocks human MBNL1 binding to CUG repeat RNA. Q9NR56. TR-FRET MBNL1-His/biotin-(CUG)12 binding, 665/545 ratio. Potency, µM (highest dose often 57.5 µM), actives largely listed as inhibitors. hit rate 0.036% among 280,000. AID 2675; active means well fitted inhibition curve with a large enough effect in the signal ratio, with a control signal flat, not every such curve was filed as active; inconclusive means small, poorly fitted or top-dose-only effect, or effect the other way, or a change in a side signal; inactive means no such curve, though single readings can be large or run the other way; the % refers to the signal ratio
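Inhibition of protein-RNA binding appears as loss of TR-FRET between terbium anti-His antibody on MBNL1-His and streptavidin-XL665 on biotin-(CUG)12. Activity is normalized to buffer-only and uninhibited-complex controls.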
Vif-A3F inh: blocks the Vif interaction with APOBEC3F; HeLa A3F-eYFP + Vif (tagged APOBEC3F with the HIV-1 protein that degrades it), YFP fluorescence increase; Potency, µM (highest dose often 46.1 µM); hit rate 0.2% among 390,000; AID 602313; further: nearly all actives have a fitted effect of over 65% in size
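HeLa cells stably expressing A3F-eYFP plus Vif, plated and incubated overnight at 37 deg C, then exposed to compounds overnight at 37 deg C. Blocked degradation read as raised yellow fluorescence (Ex 488/Em 500-530).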
TCR activator: activates T cell receptor signaling | primary human leukocytes, anti-CD3, IL-2 HTRF, 48 h | 330,000 tested, under 10 active | Potency, µM (highest dose often 9.22 µM), hits mostly activators | AID 504894
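48 hr co-incubation of compounds, a-CD3 beads and primary human leukocytes; IL-2 quantified homogeneously by HTRF with anti-IL-2 K and d2 conjugates.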
Vif-A3G inh: blocks the Vif interaction with human APOBEC3G | HeLa A3G-eYFP + Vif (tagged APOBEC3G with the HIV-1 protein that degrades it), YFP fluorescence, overnight | Potency, µM (highest dose often 46.1 µM), actives largely listed as inhibitors | hit rate 0.076% among 410,000; further: nearly all actives have a fitted effect of over 60% in size
Target sequence (Q9HC16 whole entry, looked up): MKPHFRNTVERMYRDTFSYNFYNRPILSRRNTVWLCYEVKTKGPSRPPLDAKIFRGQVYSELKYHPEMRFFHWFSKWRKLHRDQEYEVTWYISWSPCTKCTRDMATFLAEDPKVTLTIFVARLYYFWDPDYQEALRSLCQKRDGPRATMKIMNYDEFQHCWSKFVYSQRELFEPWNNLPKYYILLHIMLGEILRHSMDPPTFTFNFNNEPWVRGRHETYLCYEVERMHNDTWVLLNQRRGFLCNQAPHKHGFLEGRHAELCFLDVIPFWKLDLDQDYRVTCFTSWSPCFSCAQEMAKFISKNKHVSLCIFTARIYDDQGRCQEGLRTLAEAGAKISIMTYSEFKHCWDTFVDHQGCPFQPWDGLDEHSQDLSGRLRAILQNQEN
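HeLa cells stably expressing Vif and C-terminally eYFP-tagged A3G, seeded overnight at 37 deg C, then exposed to compound by pintool overnight at 37 deg C. Rise in yellow fluorescence (Ex 488/Em 500-530, Acumen) marks blocked Vif-driven A3G degradation.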
Numbers stand for hits; 0 = inactive; ? = inconclusive; - = no result shown. Unless noted, the call rests on the fitted dose curve; in most records, active means well fitted curve in the direction sought with a large enough effect; inconclusive means small, poorly fitted or top-dose-only effect, or another doubt; inactive means no such curve, though single readings can be large; an effect the other way counts as inactive or inconclusive.

SMILES	uPA surface inh	Chronic BCR inh	MBNL1-CUG inh	Vif-A3F inh	TCR activator	Vif-A3G inh
Cc1ccc(S(=O)(=O)/N=C2/NC(=O)/C(=C/c3cc([N+](=O)[O-])ccc3O)S2)cc1	0	0	?	?	0	0
CCOc1ccc(N2C(=O)S/C(=C\c3cccn3C)C2=O)cc1	0	0	0	?	0	0
O=C(N/N=C/c1ccc(-c2ccc([N+](=O)[O-])cc2)o1)[C@H]1C[C@@H]1c1ccccc1	0	0	0	7.1µM	0	0
Cc1ccc(-n2nnc(-c3nccs3)n2)cc1	2.2µM	?	0	0	0	0
CC(C)CC(=O)NC(=S)N(Cc1ccccc1)Cc1ccccc1	0	0	0	25µM	0	0
COc1ccc2[nH]c(-c3ccc(C)cc3)cc(=O)c2c1	2.8µM	?	0	0	0	0
O=C1C(c2cc(=O)c3ccccc3[nH]2)=C(O)c2ccccc21	0	?	-	0	0	0
CN1C/C(=C\c2ccc(N3CCOCC3)cc2)C(=O)/C(=C/c2ccc(N3CCOCC3)cc2)C1	0	0	0	25.1µM	0	?
COc1ccc(CN2CC[C@H]3C=CC[C@@H](C(=O)N4CCN(c5ccccc5)CC4)[C@H]3C2=O)cc1OC	-	-	-	-	-	0
Cn1c(=O)n(-c2ccc(C(C)(C)C#N)cc2)c2c3cc(-c4cnc5ccccc5c4)ccc3ncc21	-	-	-	-	-	0
Cc1c(C#N)c(NC(=O)CCl)n(Cc2cccs2)c1C	5.01µM	?	0	0	0	?
C/C(CCc1ccc2c(c1)OCO2)=N\NC(=O)c1ccccc1	0	?	0	0	0	0
O=C(Nc1cccc(Cl)c1)Nn1cnnc1	0	0	25.1µM	0	0	0
Cc1ccccc1Cn1c(=N)n(CC(=O)c2ccc([N+](=O)[O-])cc2)c2ccccc21	0	0	-	28.2µM	0	0
O=C1S/C(=C/c2ccc(N3CCOCC3)o2)C(=O)N1Cc1c(F)cccc1Cl	0	0	0	?	0	4µM
CCCCCc1cc[n+](CC(=O)c2ccccc2)cc1	-	-	-	-	-	0
CCc1ccc(/C=C2/SC(N3CCOCC3)=NC2=O)cc1	0	0	0	0	0	0
O=c1[nH]c2ccccc2n2c(=S)[nH]nc12	0	0	0	22µM	0	0
COc1ccc(/C=C2\SC(=S)N(CC3CCCO3)C2=O)cc1 (stereo not given)	0	?	0	0	0	0
Clc1cccc[n+]1CCc1ccccc1	-	-	-	-	-	0
COc1cc(-c2nc3ccccn3c2NCc2ccccc2)ccc1SC1CCCCC1	?	?	-	0	0	0
O=C(CCc1ccccc1)Nc1ccccc1OC(=O)c1ccccc1	0	-	-	0	0	0
COc1cccc(/C(O)=C/c2nc3ccc(C(=O)NCCc4cccc(C)c4)cc3[nH]c2=O)c1	0	?	0	?	0	5.6µM
C1=Nc2ccccc2/C1=C/c1c[nH]c2ccccc12	-	-	-	-	-	0
COc1cccc(C(=O)Nc2cc(C(=O)NCCc3ccccc3)ccc2Cl)c1	0	0	0	0	0	0
SMILES	uPA surface inh	Chronic BCR inh	MBNL1-CUG inh	Vif-A3F inh	TCR activator	Vif-A3G inh
C=CC(=O)Nc1cccc(Oc2ccnc(Nc3ccc(N4CCN(C)CC4)cc3)n2)c1	?	-	-	0	0	0
Cc1ccc(C(c2cc(Cl)c3cccnc3c2O)N2CCN(C)CC2)cc1 (stereo not given)	0	0	0	?	0	0
CC(C)C(=O)Nc1ccc(/C=C2\C=Cc3ccccc32)cc1	-	-	-	-	-	0
COc1ccc(Nc2nc(-c3c(C)nc4ncccn34)cs2)cc1	0	3.5µM	?	0	0	0
COc1cc2c(NC3CCN(C)CC3)nc(N3CCCN(C)CC3)nc2cc1OCCCCCCN(C)C	-	-	-	-	-	0
COc1cc(/C=C2\SC(=S)N(Nc3ncc(C(F)(F)F)cc3Cl)C2=O)ccc1O	0	?	?	22.4µM	0	?
O=C(CSc1ccccn1)N/N=C/c1cc([N+](=O)[O-])ccc1O	3.55µM	0	?	0	0	0
Cc1ccc(Nc2c(-c3ccccn3)nc3cc(C)ccn23)cc1	0	?	0	0	0	0

Screening results as filed in PubChem.
